Measured values reported in PubChem BioAssay (NCI).
Where “and” joins values, the source holds several entries; their conditions need not be identical. Equal values may be shown once. About 83,000 compounds went through this panel and 20% of them were active in at least one assay; those are over-represented in the sample as a whole.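 Step 1: grow cells in 96-well plates. Step 2: add test compound at a single concentration. Step 3: incubate 48 h. Step 4: record percent growth.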 A number with no mark means an inactive call. Calls of active or inactive are those of the source. The calls were made as follows: active = growth percent below 10; inactive = the rest.

Key:
Test in all cases: NCI-60 one-dose screen, 48 h (100 = growth as untreated, 0 = no growth, -100 = all killed)
Conditions in all cases: 10 µM unless noted
T-47D breast = system: T-47D breast
BT-549 breast = system: BT-549 breast
MDA-MB-435 melanoma = system: MDA-MB-435 melanoma
SW-620 colon = system: SW-620 colon
MCF7 breast = system: MCF7 breast
HCT-116 colon = system: HCT-116 colon
HCC-2998 colon = system: HCC-2998 colon
KM12 colon = system: KM12 colon

SMILES	growth (T-47D breast)	growth (BT-549 breast)	growth (MDA-MB-435 melanoma)	growth (SW-620 colon)	growth (MCF7 breast)	growth (HCT-116 colon)	growth (HCC-2998 colon)	growth (KM12 colon)
O=C(O)C1C(C(=O)O)C2(Cl)C(Cl)=C(Cl)C1(Cl)C2(Cl)Cl (stereo not drawn)	98.7%	104% and 107%	100% and 106%	98.5% and 101%	104% and 96.8%	101% and 107%	102%	100% and 105%
N#CCC(=O)c1ccccc1	99.4%	116%	101%	97.6%	92.6%	107%	71.2%	90.8%
C=C1C(=O)OC2/C=C(\C)CC/C=C(/C)CC(OC(=O)/C(=C/CO)CO)C12 (stereo not drawn)	–	–	–	–	-85% [100 µM] (active) and -68.3% [100 µM] (active)	–	–	–
C/C(=N/OC(=O)N(C)C)c1ccc(Cl)c(Cl)c1	95.6%	125%	–	115%	97.3%	107%	109%	109%
O=[N+]([O-])c1cc(Br)c(O)c(Br)c1	115%	121%	–	108%	94.3%	97.3%	96.1%	–
CCCC[C@@H]1CCN2C[C@@H](O)[C@@H](O)[C@@H]2[C@H]1O	–	–	–	–	111% [100 µM] and 89.6% [100 µM]	–	–	–
CC1=CC(=Nc2ccc(N(CCCl)CCCl)cc2)C=C(C)C1=O	-17.7% (active)	52.5%	35.4%	3.05% (active)	–	7.59% (active)	55.6%	59.8%
CCCCCCCCCCCCCCCC[N+](C)(C)Cc1ccccc1	7% (active) and -12% (active)	-0.798% (active) and -75.1% (active)	-58.7% (active) and -87.5% (active)	-6.91% (active) and -62.2% (active)	2.3% (active) and -42.3% (active)	-53% (active) and -100% (active)	-56.7% (active) and -49.7% (active)	-81% (active) and -85.4% (active)
CN(N)/N=N/c1nc[nH]c1[N+](=O)[O-]	–	–	–	–	69.6% [100 µM] and 35% [100 µM]	–	–	–
Cc1cc[c-]cc1.Fc1c[c-]c(-c2ccccn2)c(F)c1.[Pt+2].c1ccc([PH+](c2ccccc2)c2ccccn2)cc1	23.5%	63.2%	39.3%	45.6%	38.9%	35%	83.2%	52.4%
C[C@]12CC[C@H]3[C@@H](CC=C4c5nc(-c6ccc(Br)cc6)sc5CC[C@@]43C)[C@@H]1CC[C@@H]2O	92.6%	82.8%	–	108%	87.2%	84.9%	110%	102%
NNC(=S)N/N=C(\C(=O)Nc1cccc(O)c1)C1C(=O)NC(=S)NC1=O	–	–	–	–	95.1% [100 µM] and 87.3% [100 µM]	–	–	–
COc1ccc2c(c1)C1(C)CCN(C)CC(C1)C2O (stereo not drawn)	95.2%	98.2%	105%	101%	96%	97.8%	89.9%	102%
Oc1ccc(O)c(Cl)c1	89.1%	66.3% and 96.1%	102% and 109%	112% and 115%	–	102% and 109%	110% and 88.1%	100% and 102%
C[C@]12CCc3sc(Nc4ccc(F)cc4)nc3C1=CC[C@@H]1[C@@H]2CC[C@]2(C)C(=O)CC[C@@H]12	80%	43.8%	57%	35.4%	20%	17.7%	95.1%	72.2%
CCCCS(=O)(=O)Cl	100%	104%	108%	112%	97.7%	97.6%	124%	114%
O=[N+]([O-])c1ccc2scc3c4ccccc4nc-3c2c1	-24.3% (active)	22.7%	-2.05% (active)	-76.4% (active)	-64.6% (active)	-98.7% (active)	95.7%	1.98% (active)
O=[N+]([O-])c1cc(Cl)c(Cl)cc1Cl	107% and 108%	121% and 119%	101% and 107%	100% and 105%	99% and 113%	107% and 106%	94.2% and 118%	109% and 113%
CC(=O)OC1CC2(O)C(CCC3(C)C(c4ccc(=O)oc4)CCC32O)C2(C)CCC(OC3OC(CO)C(O)C(O)C3O)C=C12 (stereo not drawn)	-9.39% (active)	-85.4% (active)	–	-67.4% (active)	–	-94.3% (active)	-63.3% (active)	-97.8% (active)
N#CCN(CC#N)[N+](=O)[O-]	92.2%	–	108%	101%	93.3%	96.8%	115%	112%
